High-throughput results as filed in PubChem.
PGK inhibitor: blocks T. brucei phosphoglycerate kinase. Potency, µM (highest dose often 57.5 µM), without a hit: at the top dose activity change, negative = inhibition, actives largely listed as inhibitors. PGK/GAPDH coupled, Kinase-Glo luminescence, 60 min. hit rate 0.043% among 380,000; note: potency is the fitted concentration of half-maximal effect; % is set by controls: 0 for no effect and ±100 for the full control effect; nearly all actives have a fitted effect of over 60% in size
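Luminescent ATP detection (Kinase-Glo Plus) follows a 60-minute room-temperature incubation, with wells lacking PGK as controls. Buffer: 100 mM TEA (pH 7.6), 5 mM MgCl2, 0.01% Tween-20. Coupling enzyme GAPDH (100 nM final) supplies unstable 1,3-BPG in-well.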
PI4K2A inh: inhibitors of human PI4K2A; Q9BTU6; purified PI4K2A, ADP-Glo luminescence, 1 h; hits give low values; activity change, negative = inhibition, % at 76.9 µM; hit rate 0.13% among 420,000; in the data active = activity change below about -50%; inconclusive = mostly about -30% to -49%;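 note: -100% = wells without enzyme as full effect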
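In this quantitative HTS, ADP production by PI4K2A was quantified luminescently after 1 h at ambient temperature; 100 microM adenosine served as plate-quality control.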
GLS inhibitor: inhibitors of human glutaminase (GLS). O94925. GLS enzymatic activity, qHTS titration. Potency, µM (series often up to 45.5 µM), for the others: at the top dose activity change, negative = inhibition, hits mostly inhibitors. hit rate 0.21% among 410,000. AID 624170; note: potency is the fitted concentration of half-maximal effect; % is set by controls: 0 for no effect and ±100 for the full control effect
Target sequence (O94925 whole entry, looked up): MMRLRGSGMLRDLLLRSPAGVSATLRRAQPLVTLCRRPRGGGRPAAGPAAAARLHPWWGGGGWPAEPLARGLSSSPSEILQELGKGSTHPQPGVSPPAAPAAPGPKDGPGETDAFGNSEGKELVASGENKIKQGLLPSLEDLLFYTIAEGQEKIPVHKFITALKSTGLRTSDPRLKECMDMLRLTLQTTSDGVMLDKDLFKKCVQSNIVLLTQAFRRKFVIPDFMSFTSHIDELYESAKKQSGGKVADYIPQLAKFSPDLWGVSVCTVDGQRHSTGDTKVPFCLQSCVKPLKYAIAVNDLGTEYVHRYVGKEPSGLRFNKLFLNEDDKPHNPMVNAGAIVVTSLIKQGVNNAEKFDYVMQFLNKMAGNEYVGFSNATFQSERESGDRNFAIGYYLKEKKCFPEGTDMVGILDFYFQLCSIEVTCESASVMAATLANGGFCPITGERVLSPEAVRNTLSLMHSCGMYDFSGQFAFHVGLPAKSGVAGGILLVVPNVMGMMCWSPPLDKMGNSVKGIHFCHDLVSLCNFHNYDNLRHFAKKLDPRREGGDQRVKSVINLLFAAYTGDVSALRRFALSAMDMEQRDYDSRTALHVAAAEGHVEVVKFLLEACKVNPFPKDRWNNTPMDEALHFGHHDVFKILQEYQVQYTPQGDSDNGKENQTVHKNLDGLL
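hKGA in 45 mM KH2PO4 (pH 8.2), 0.02% Tween-20 with compound, then 1mM L-Glutamine (stock as added) plus glutamate oxidase/HRP/Amplex red coupling mix. Fluorescence read initially and after 30 min at RT; signal change reflects glutamate formation.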
CCT chaperon mod: modulators of cytosolic chaperonin (CCT/TRiC) activity; purified chaperonin ATPase assay, HTRF ADP detection, 30 min; AID 651819; hit rate 0.3% among 360,000; activity change, % (no concentration beside the values), hits read low; in the data active = activity change below about -30%; note: % is set by controls: 0 for no effect and ±100 for the full control effect
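TRiC (40 or 20 nM final, by batch activity) in 30 mM Tris pH 7.4, 100 mM KCl, 5 mM MgCl2, 1 mM DTT was treated with compound at 76 uM single dose, then 10 uM ATP, 30 min at 37 °C. ADP was read by HTRF Transcreener.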
PINK1 expr mod: changes PINK1 expression | Potency, µM (titrated, usually from 76.6 µM), for inactives: at the top dose activation (PINK1 increase), most hits filed as activators | hit rate 0.2% among 410,000 | PINK1 immunofluorescence, high-content cytometry, 24 h; active = well fitted activation curve with a large enough effect; inconclusive = small, poorly fitted or top-dose-only effect; cell line not stated here; note: potency is the fitted concentration of half-maximal effect; % of control where 0% means no effect; nearly all actives have a fitted effect of over 65% in size
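Compound titrations (5 concentrations, 24 h) on a stable cell line; DMSO and CCCP controls. Endpoint: fixed-cell PINK1 immunofluorescence with mitochondrial, cell and nuclear markers, scanned by microplate cytometer.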
Starred values were filed as active, the others as inactive; i = inactive; u = inconclusive; x = not tested or not shown; [ ] = another dose, or the depositor's remark. This is a sample that favours compounds with a hit; in the whole collection about 0.78% have one here. Unless noted, calls come from the whole dose curve; as a rule, active = well fitted curve in the direction sought with a large enough effect; inconclusive = small, poorly fitted or top-dose-only effect, or another doubt; inactive = no such curve, though single readings can be large; an effect the other way counts as inactive or inconclusive.

SMILES | PGK inhibitor | PI4K2A inh | GLS inhibitor | CCT chaperon mod | PINK1 expr mod
COc1ccc([C@H]2CC(=O)C=C(c3ccc(SC)cc3)C2)cc1 | i | -1 | 2% | -2 | 4%
CN1CCN(Cc2c(O)ccc3occ(C(=O)c4ccccc4)c23)CC1 | -2% | -2 | 10% | 1 | -1%
O=C(Oc1ccc2c(c1)OCO2)c1ccc(Br)c(S(=O)(=O)N2CCOCC2)c1 | i | 1 | -11% | -2 | 11µM*
C/C(=N\Nc1ccc(C(=O)O)cc1)c1ccc2c(c1)Nc1ccccc1S2 | -5% | 2 | 18µM* | 0 | 3%
C/C(=N\N=C1\NC(=O)C(CC(=O)Nc2ccc(C)c(Cl)c2)S1)C(C)(C)C (centres undefined) | -2% | -12 | 13% | -44* | 0%
Cc1ccc(NC(=O)CC2SC(=O)N(c3ccccc3)C2=O)cc1 (centres undefined) | -10% | 24 | 11µM* | -2 | 2%
Cc1ccc(CNc2nc(CN3CCCCC3c3cccnc3)nc3ccccc23)o1 (centres undefined) | x | x | x | x | 0%
O=S(=O)(O)OCC1OC(OC2(COS(=O)(=O)O)OC(COS(=O)(=O)O)C(OS(=O)(=O)O)C2OS(=O)(=O)O)C(OS(=O)(=O)O)C(OS(=O)(=O)O)C1OS(=O)(=O)O (centres undefined) | x | x | -9% | x | x
Cc1cccc(CN2CCC(CNC(=O)CCNC(=O)Cn3ccc4ccccc4c3=O)CC2)c1 | -6% | -8 | 1% | 0 | -3%
Cc1ccc(C(=O)Nc2cccc(-c3nc(CNC(=O)c4cccc(C)c4C)c(C)o3)c2)s1 | x | x | x | x | 1%
O=[N+]([O-])c1ccc(S(=O)(=O)Nc2nc3ccccc3nc2Nc2ccccc2)cc1 | 1% | 1 | 8% | 0 | 35µM*
O=C(C[n+]1ccccc1)c1ccc(-c2ccccc2)cc1 | -3% | -1 | -10% | -1 | 0%
CCOc1ccc(Nc2nc(N)c3ccccc3n2)cc1 | u | -80* | 0% | 3 | 11%
Nc1ccc(N(CCO)CCO)cc1 | -8% | -52* | u | 0 | 3%
COc1cc(=O)n2c(c1C(=O)NCc1ccco1)CCN(C(=O)c1c(F)ccc(F)c1F)CC2 | x | x | x | x | 1%
COc1ccc(-c2nc3c(C#N)c[nH]n3c2NC2CCCCC2)cc1 | -2% | -2 | 13µM* | x | 3%
COc1ccc2cc(C=O)ccc2c1 | x | -3 | x | x | x
COc1cccc(C(c2c(C)[nH]n(-c3ccccc3)c2=O)c2c(C)[nH]n(-c3ccccc3)c2=O)c1OC | -11% | u | -21% | -2 | 10%
COc1ccc2cc(CN(C(=O)c3cc(C)nn3C)C3CC3)c(-c3ccc(Cl)cc3)nc2c1 | x | x | x | x | 1%
COCc1c(C(=O)Nc2cccc(S(=O)(=O)N3CCCCC3)c2)oc2ccccc12 | 0% | -1 | -15% | -74* | -1%
FC(F)(F)c1cccc(-c2ccn3ncnc3n2)c1 | i | -1 | -1% | -56* | 0%
COc1ccc(-c2nc3c(C#N)c[nH]n3c2NC2CCCCC2)c(OC)c1 | 10% | 1 | u | x | 4%
CCc1ccccc1N(CC(=O)N1CCc2ccccc2C1)S(C)(=O)=O | i | -4 | 3% | -31* | 0%
FC(F)(F)C1=Nc2cccc3cccc(c23)N1 | -6% | -64* | u | -1 | 0%
COc1ccc(CCNC(=O)CSc2ccc3ccccc3c2)cc1OC | -6% | -9 | -5% | 3 | 0%
SMILES | PGK inhibitor | PI4K2A inh | GLS inhibitor | CCT chaperon mod | PINK1 expr mod
COc1ccc(C(=O)CCC(=O)NC2=NCCS2)cc1 | i | -5 | -3% | -81* | -1%
O=C(CSc1nc2c(cnn2-c2ccc(F)cc2)c(=O)[nH]1)Nc1ccc(Br)cc1 | 0% | -8 | 7.9µM* | x | 1%
COc1ccc(/C=C2\SC(c3ccc(C)cc3)=NC2=O)cc1OC | x | 0 | 4% | 1 | 9%[38.3 µM]
Cc1cccc2c1-c1sc(C(=O)Nc3cccnc3)cc1CO2 | 5% | -1 | -3% | 1 | 1%
Cc1ccccc1C(=O)Nc1ccc(C(=O)N2CCCC(N(C)C)c3ccccc32)cc1 (centres undefined) | x | -2 | x | x | x
Cc1c(-c2ccnc3cc(C(=O)O)nn23)cnn1C | 3% | 0 | 7.9µM* | -3 | 0%
